PubChem BioAssay (NCI)
About 79,000 compounds went through this panel and 15% of them were active in at least one assay; those are over-represented in the sample as a whole. Rule as the data show it: active = growth inhibition above about 70%; inactive = the rest.

Tests used:
[1] = NCI Yeast Anticancer Drug Screen. Data for the rad50 strain (AID 155);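 also: 0% = growth of vehicle-only cultures of the same strain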; details: S. cerevisiae rad50 strain growth inhibition; at 50.0 µM; hits give high values
Summary of the method: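 Yeast carrying a defined DNA repair defect were exposed to test compounds, and growth was compared with vehicle-treated controls to give percent inhibition.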

[2] = NCI Yeast Anticancer Drug Screen. Data for the mec2-1 strain (AID 157); details: S. cerevisiae mec2-1 strain, at 50.0 µM, hits give high values
Summary of the method: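 Vehicle-treated cultures served as reference for growth inhibition of compound-exposed mec2-1 yeast.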

[3] = NCI Yeast Anticancer Drug Screen. Data for the sgs1 mgt1 strain (AID 161);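 also: 0% = growth of cultures given vehicle only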; details: S. cerevisiae sgs1 mgt1 strain, at 50.0 µM, hits give high values
Summary of the method: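 Mutant yeast exposed to compound; growth scored against vehicle-only wells.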

[4] = NCI Yeast Anticancer Drug Screen. Data for the cln2 rad14 strain (AID 165);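 also: 0% = growth equal to vehicle treated cultures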; details: S. cerevisiae cln2 rad14 strain, at 50.0 µM, hits give high values
Summary of the method: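 Each compound was tested on cln2 rad14 yeast. Inhibition of growth was calculated against vehicle-exposed controls.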

[5] = NCI Yeast Anticancer Drug Screen. Data for the bub3 strain (AID 167); details: S. cerevisiae bub3 mutant strain, at 50.0 µM, hits give high values
Summary of the method: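 Compounds were applied to a genetically altered yeast strain carrying a cell-cycle control defect. Growth inhibition was scored against vehicle-treated controls.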

[6] = NCI Yeast Anticancer Drug Screen. Data for the mlh1 rad18 strain (AID 175); details: S. cerevisiae mlh1 rad18 strain growth inhibition; at 50.0 µM; hits give high values
Summary of the method: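 Vehicle-treated cultures served as the reference for growth inhibition in a yeast strain carrying DNA damage repair alterations exposed to each compound.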

Measured: growth inhibition

FC(F)(F)c1nc2ccccc2[nH]1
inactive: [1] 16.9% | [2] -1.4% | [3] 9.55% | [4] 14.8% | [5] -1.65% | [6] 13.3%

NC(=O)C1CC(O)CC(C(N)=O)O1 (centres undefined)
inactive: [1] -6.75% | [2] 8.3% | [3] -9.55% | [4] 3.4% | [5] -2.35% | [6] -23.9%

Cc1ccc(Sc2cccc3c2C(=O)c2c(Sc4ccc(C)cc4)cccc2C3=O)cc1
inactive: [1] -18.9% | [2] 9.05% | [3] -24.5% | [4] -12.4% | [5] -2.7% | [6] -11.3%

CS(=O)(=O)c1[nH]nc2[nH]c(=O)[nH]c(=O)c12
inactive: [1] -30.5% | [2] -30.4% | [3] -26.5% | [4] -4.7% | [5] -28.8% | [6] 6.85%

O=C1C(Nc2ccccc2)=C(c2ccccc2)C(=O)N1c1ccccc1
inactive: [1] 1.15% | [2] -7.55% | [3] 0.7% | [4] -46.2% | [5] -11.8% | [6] -10.8%

CCCCCC/C=C/CCCCCCCc1cccc(OC)c1 (tested in a mixture with another compound)
inactive: [1] 3.85% | [2] -5.9% | [3] 3.6% | [4] -14.7% | [5] 1.25% | [6] 12.1%

C=C(CN(C)C)C(=O)c1ccc(OC)cc1
inactive: [1] 7.75% | [2] 19% | [3] -3.75% | [4] 17.5% | [5] 2% | [6] 27.2%

O=C(O)c1ccc(N=C=S)cc1O
inactive: [1] -1.95% | [2] -8.75% | [3] -2.1% | [4] -12.8% | [5] 3.8% | [6] -1.8%

COc1ccccc1C1c2cc3c(cc2OC(C)(OC)C1C)OCO3 (centres undefined)
inactive: [1] -3.4% | [2] -17.2% | [3] 18.1% | [4] -12.7% | [5] -10.2% | [6] 14.1%

CN1C(C)(C)NC(=S)C1(C)C
inactive: [1] 26.9% | [2] -18.1% | [3] -5.5% | [4] 11.7% | [5] 1.65% | [6] -9.65%

CCOc1ccc(NC(=O)CC2SC(N)=NC2=O)cc1 (centres undefined)
inactive: [1] -15.2% | [2] -35.5% | [3] -1.9% | [4] 8.5% | [5] -2.8% | [6] -0.6%

CC(C)(c1ccc([N+](=O)[O-])cc1)[N+](=O)[O-]
inactive: [1] 11.1% | [2] 10.3% | [3] 1.6% | [4] -7.4% | [5] -11.8% | [6] -4.55%

COc1cccc(NCNC2Nc3ccccc3N2)c1
inactive: [1] 25.1% | [2] 10.1% | [3] -0.75% | [4] -23.4% | [5] 18.4% | [6] 19.8%

O=[N+]([O-])c1ccc(Cl)c2cccnc12
inactive: [1] 27.2% | [2] -7.65% | [3] -0.15% | [4] 7.3% | [5] 0.45% | [6] 50.4%

C=C(C(=C)P(=S)(c1ccccc1)c1ccccc1)P(=S)(c1ccccc1)c1ccccc1
inactive: [1] -10% | [2] -10.7% | [3] -37.1% | [4] -7.15% | [5] -5.8% | [6] -16.3%

CC(=O)Oc1ccc(OC(C)=O)c([N+](=O)[O-])c1
inactive: [1] 24.1% | [2] 17.2% | [3] -1.65% | [4] -9.75% | [5] 1% | [6] 29.2%

Nc1ccc2ccc3ccc(N)nc3c2n1
inactive: [1] 36% | [2] 38% | [3] 40.7% | [4] -1.8% | [5] 44.1% | [6] 17.1%

O=c1cc(O)n(C2=NCCN2)[nH]1
inactive: [1] -6.45% | [2] -23.6% | [3] -0.2% | [4] 16.2% | [5] -12.5% | [6] -9.95%

C/C(=N/OC(=O)c1cccc2c(=O)c3ccccc3[nH]c12)[C@H]1CC[C@H]2[C@@H]3CCC4=C/C(=N/OC(=O)c5cccc6c(=O)c7ccccc7[nH]c56)CC[C@]4(C)[C@H]3CC[C@]12C
inactive: [1] 29.4% | [2] 38% | [3] 66.5% | [4] 28.4% | [5] 48.9% | [6] 36.5%
